Test in all cases: DAPPL (digital affinity profiling via proximity ligation, sequencing); 10 mM Tris-HCl pH 7.5, 50 mM NaCl, 1 mM DTT, 4% glycerol, room temperature, 30 min; GST-TFs on glutathione beads, 16-mer random dsDNA library, 0.1% formaldehyde crosslink after washing; high values mean tight binding
Common to all, as to conditions: protein: recombinant; tags: N-terminal GST; dsDNA, one strand shown

For one assay, the target named is T1, ERF (Homo sapiens, UniProt P50548 1-548).
T1 sequence: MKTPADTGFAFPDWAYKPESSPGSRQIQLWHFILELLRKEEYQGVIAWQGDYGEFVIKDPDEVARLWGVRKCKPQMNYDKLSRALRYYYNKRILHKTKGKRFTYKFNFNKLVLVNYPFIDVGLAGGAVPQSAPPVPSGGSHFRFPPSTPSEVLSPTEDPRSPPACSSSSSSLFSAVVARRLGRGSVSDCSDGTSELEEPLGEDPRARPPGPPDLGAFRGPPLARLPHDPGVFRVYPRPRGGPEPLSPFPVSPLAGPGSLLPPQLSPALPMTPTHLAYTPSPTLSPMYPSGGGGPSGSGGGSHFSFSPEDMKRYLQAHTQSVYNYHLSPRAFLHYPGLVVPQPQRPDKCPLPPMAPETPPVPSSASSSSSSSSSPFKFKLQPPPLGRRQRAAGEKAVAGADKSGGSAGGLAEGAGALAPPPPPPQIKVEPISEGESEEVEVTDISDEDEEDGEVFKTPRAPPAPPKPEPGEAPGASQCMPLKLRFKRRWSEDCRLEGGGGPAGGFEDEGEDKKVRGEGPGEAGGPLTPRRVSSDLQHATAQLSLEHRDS
The gist of the method:
(§1)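 Human transcription factors carrying a GST fusion were produced in yeast, bound to glutathione beads, tagged with DNA barcodes and pooled together with a tag-only sample. Each pool was held with 200 nmole of a random double-stranded 16-mer DNA library in Tris/NaCl/DTT/glycerol buffer for 30 min at room temperature, then washed, crosslinked in 0.1% formaldehyde, proximity-ligated with BsaI/T4 ligase (1 h, 37 °C), PCR-amplified and sequenced on an Illumina NextSeq500. Binding signal is the read frequency of each hexamer for a given factor divided by its frequency in the tag-only sample.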

Another assay concerns the target T2, ETV3L (Homo sapiens, UniProt Q6ZN32 1-361).
T2 sequence: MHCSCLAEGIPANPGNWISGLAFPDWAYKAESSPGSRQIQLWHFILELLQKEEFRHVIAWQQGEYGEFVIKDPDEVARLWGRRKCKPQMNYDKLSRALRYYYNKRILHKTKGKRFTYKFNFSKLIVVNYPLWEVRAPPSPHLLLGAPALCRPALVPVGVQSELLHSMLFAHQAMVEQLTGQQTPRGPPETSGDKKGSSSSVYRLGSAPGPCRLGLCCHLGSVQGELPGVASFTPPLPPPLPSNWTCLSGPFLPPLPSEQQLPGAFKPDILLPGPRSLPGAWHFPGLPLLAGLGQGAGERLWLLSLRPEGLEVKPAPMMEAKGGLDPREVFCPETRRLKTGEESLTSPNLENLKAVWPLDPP
The procedure, abridged:
as §1

For a further assay, the target named is T3, ETS2 (Homo sapiens, UniProt P15036 1-469).
T3 sequence: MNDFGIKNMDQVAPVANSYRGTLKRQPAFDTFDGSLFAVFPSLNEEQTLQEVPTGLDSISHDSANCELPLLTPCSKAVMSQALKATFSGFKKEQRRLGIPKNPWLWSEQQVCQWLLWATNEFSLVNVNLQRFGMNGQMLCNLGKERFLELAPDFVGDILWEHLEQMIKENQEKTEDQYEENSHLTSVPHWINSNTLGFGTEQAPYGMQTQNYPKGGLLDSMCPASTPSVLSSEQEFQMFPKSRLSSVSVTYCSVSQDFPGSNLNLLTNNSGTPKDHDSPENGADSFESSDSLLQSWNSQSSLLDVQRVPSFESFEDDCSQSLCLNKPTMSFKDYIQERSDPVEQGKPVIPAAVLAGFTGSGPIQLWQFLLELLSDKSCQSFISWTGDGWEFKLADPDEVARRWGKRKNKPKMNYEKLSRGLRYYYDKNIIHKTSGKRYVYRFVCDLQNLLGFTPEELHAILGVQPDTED
The procedure, abridged:
as §1

Another assay deals with T4, SPDEF (Homo sapiens, UniProt O95238 1-335).
T4 sequence: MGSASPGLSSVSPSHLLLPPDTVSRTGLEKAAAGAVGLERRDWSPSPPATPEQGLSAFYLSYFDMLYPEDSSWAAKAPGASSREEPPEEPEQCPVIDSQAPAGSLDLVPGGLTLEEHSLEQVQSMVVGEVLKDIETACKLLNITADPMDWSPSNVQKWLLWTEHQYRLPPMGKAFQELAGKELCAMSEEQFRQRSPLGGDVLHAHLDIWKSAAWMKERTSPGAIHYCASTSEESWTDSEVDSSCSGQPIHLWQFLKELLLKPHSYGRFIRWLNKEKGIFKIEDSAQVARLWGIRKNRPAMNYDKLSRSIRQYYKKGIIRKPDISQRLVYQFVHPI
The procedure, abridged: as §1

In another assay the target is T5, ETV7 (Homo sapiens, UniProt Q9Y603 1-341).
T5 sequence: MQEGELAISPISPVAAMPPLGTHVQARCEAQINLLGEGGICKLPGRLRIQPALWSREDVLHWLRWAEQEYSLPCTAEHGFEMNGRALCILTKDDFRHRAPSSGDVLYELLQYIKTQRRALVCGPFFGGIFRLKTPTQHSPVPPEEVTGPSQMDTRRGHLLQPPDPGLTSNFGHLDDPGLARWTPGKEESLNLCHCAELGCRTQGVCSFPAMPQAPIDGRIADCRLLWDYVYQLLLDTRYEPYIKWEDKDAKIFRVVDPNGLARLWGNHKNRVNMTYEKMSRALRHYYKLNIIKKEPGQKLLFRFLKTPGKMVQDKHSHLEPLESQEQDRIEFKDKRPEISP
The gist of the method:
as §1

For another assay, the target named is T6, ELF5 (Homo sapiens, UniProt Q9UKW6-2 1-255).
T6 sequence: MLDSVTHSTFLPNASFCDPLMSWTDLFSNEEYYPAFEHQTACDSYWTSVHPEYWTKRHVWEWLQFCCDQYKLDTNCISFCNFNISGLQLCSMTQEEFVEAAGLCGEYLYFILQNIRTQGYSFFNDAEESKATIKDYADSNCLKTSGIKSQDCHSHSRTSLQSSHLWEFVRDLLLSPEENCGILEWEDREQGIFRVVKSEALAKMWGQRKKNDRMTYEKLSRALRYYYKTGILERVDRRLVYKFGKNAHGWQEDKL
The procedure, abridged:
as §1

The next assay concerns the target T7, ETV3 (Homo sapiens, UniProt P41162-2 1-143).
T7 sequence: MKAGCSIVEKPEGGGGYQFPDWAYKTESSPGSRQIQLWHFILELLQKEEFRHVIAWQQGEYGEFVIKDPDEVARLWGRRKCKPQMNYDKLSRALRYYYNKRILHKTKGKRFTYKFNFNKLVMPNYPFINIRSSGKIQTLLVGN
The gist of the method:
as §1

The target in a further assay is ETV6 (Homo sapiens, UniProt P41212 1-452). The gist of the method: as §1

We go through seven sequences from publication PMC7862700, “An all-to-all approach to the identification of sequence-specific readers for epigenetic DNA modifications on cytosine”.

Sequence of ETV6 (P41212 whole entry): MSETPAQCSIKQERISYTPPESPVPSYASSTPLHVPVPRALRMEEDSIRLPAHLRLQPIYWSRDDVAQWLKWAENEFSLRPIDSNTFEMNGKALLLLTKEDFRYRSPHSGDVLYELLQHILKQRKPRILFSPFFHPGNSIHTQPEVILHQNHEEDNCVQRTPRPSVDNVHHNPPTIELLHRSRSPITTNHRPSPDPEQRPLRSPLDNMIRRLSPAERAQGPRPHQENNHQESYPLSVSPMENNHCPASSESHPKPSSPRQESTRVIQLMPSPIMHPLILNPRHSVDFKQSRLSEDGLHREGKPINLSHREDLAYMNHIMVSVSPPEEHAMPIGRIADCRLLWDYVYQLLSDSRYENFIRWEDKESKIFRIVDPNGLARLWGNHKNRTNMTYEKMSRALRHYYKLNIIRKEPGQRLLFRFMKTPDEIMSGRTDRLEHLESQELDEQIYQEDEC

Turning to TCTGTC, the binding signal is 1.31 fold enrichment (6-mer frequency, TF over GST control) with ERF; 1.19 fold enrichment (6-mer frequency, TF over GST control) in the assay with ETV3L; 1.23 fold enrichment (6-mer frequency, TF over GST control) with ETS2; 1.15 fold enrichment (6-mer frequency, TF over GST control) with SPDEF; 1.14 fold enrichment (6-mer frequency, TF over GST control) with ETV7; 1.16 fold enrichment (6-mer frequency, TF over GST control) with ELF5. For the same sequence, the binding signal with ETV3 is 1.05 fold enrichment (6-mer frequency, TF over GST control); in the assay with ETV6, 1.23 fold enrichment (6-mer frequency, TF over GST control).
For the sequence CAACAC, the binding signal with ERF is 1.16 fold enrichment (6-mer frequency, TF over GST control); with ETV3L it was 1.13 fold enrichment (6-mer frequency, TF over GST control); in the assay with ETS2, 1.13 fold enrichment (6-mer frequency, TF over GST control); with SPDEF, 1.13 fold enrichment (6-mer frequency, TF over GST control); in the assay with ETV7, 1.13 fold enrichment (6-mer frequency, TF over GST control); in the assay with ELF5 it was 1.1 fold enrichment (6-mer frequency, TF over GST control). The binding signal with ETV3 was 1.15 fold enrichment (6-mer frequency, TF over GST control); in the assay with ETV6, 1.11 fold enrichment (6-mer frequency, TF over GST control).
In the case of CATTCG, the binding signal with ERF is 1.21 fold enrichment (6-mer frequency, TF over GST control); with ETV3L, 1.17 fold enrichment (6-mer frequency, TF over GST control); in the assay with ETS2, 1.17 fold enrichment (6-mer frequency, TF over GST control); with SPDEF, 1.15 fold enrichment (6-mer frequency, TF over GST control); with ETV7, 1.18 fold enrichment (6-mer frequency, TF over GST control); with ELF5 it was 1.13 fold enrichment (6-mer frequency, TF over GST control). Moreover, the binding signal in the assay with ETV3 is 1.27 fold enrichment (6-mer frequency, TF over GST control); with ETV6, 1.27 fold enrichment (6-mer frequency, TF over GST control).
With AAATTC, the binding signal with ERF was 1.29 fold enrichment (6-mer frequency, TF over GST control); in the assay with ETV3L it was 1.43 fold enrichment (6-mer frequency, TF over GST control); in the assay with ETS2, 1.33 fold enrichment (6-mer frequency, TF over GST control); with SPDEF, 1.34 fold enrichment (6-mer frequency, TF over GST control); with ETV7 it was 1.28 fold enrichment (6-mer frequency, TF over GST control); in the assay with ELF5, 1.4 fold enrichment (6-mer frequency, TF over GST control). Besides, the binding signal with ETV3 was 1.3 fold enrichment (6-mer frequency, TF over GST control); with ETV6, 1.31 fold enrichment (6-mer frequency, TF over GST control).
With ACCATC, the binding signal is 1.14 fold enrichment (6-mer frequency, TF over GST control) in the assay with ERF; 1.13 fold enrichment (6-mer frequency, TF over GST control) in the assay with ETV3L; 1.12 fold enrichment (6-mer frequency, TF over GST control) with ETS2; 1.09 fold enrichment (6-mer frequency, TF over GST control) in the assay with SPDEF; 1.16 fold enrichment (6-mer frequency, TF over GST control) in the assay with ETV7; 1.06 fold enrichment (6-mer frequency, TF over GST control) with ELF5. The binding signal is 1.03 fold enrichment (6-mer frequency, TF over GST control) with ETV3 and 1.06 fold enrichment (6-mer frequency, TF over GST control) with ETV6.
As for TTTGGT, the binding signal is 1.49 fold enrichment (6-mer frequency, TF over GST control) with ERF; 1.36 fold enrichment (6-mer frequency, TF over GST control) with ETV3L; 1.43 fold enrichment (6-mer frequency, TF over GST control) in the assay with ETS2; 1.28 fold enrichment (6-mer frequency, TF over GST control) with SPDEF; 1.45 fold enrichment (6-mer frequency, TF over GST control) in the assay with ETV7; 1.4 fold enrichment (6-mer frequency, TF over GST control) with ELF5. Further, the binding signal was 1.39 fold enrichment (6-mer frequency, TF over GST control) with ETV3 and 1.36 fold enrichment (6-mer frequency, TF over GST control) with ETV6.
Consider ACTGAA, for which the binding signal with ERF was 1.13 fold enrichment (6-mer frequency, TF over GST control); with ETV3L, 1.1 fold enrichment (6-mer frequency, TF over GST control); with ETS2, 1.23 fold enrichment (6-mer frequency, TF over GST control); in the assay with SPDEF, 1.21 fold enrichment (6-mer frequency, TF over GST control); with ETV7, 1.06 fold enrichment (6-mer frequency, TF over GST control); with ELF5 it was 1.11 fold enrichment (6-mer frequency, TF over GST control). Further, the binding signal was 1.21 fold enrichment (6-mer frequency, TF over GST control) with ETV3 and 1.17 fold enrichment (6-mer frequency, TF over GST control) in the assay with ETV6.
